# According to PubChem BioAssay AID1159580 (chemical genetic matrix, 2015):
# Out of some 5,500 compounds screened, about 2,000 (36%) were called active. Not shown: some 18% with an inconclusive outcome. This is one part of the list. Unmarked numbers belong to inactive results. Cut-off read from the data, not from the text of the source: active = normalized growth mostly below about 0.91 (no sharp cut-off); inconclusive = no clear call, values can overlap the other calls; inactive = mostly above about 0.92.
# Experiment: chemical genetic growth profiling, strain panel (AID 1159580);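 note: tested at 20 µM; growth read once vehicle control cultures reached saturation at 30 °C; 1 = growth at the plate median or of vehicle wells; lower values mean less growth of the strain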
# Conditions: growth OD
structure (smiles),measurement,setting,value
O=[N+]([O-])c1ccc(O)c([N+](=O)[O-])c1,normalized growth,"S. cerevisiae deletion strains, locus YKL009W, strain mrt4, active compounds read low",0.249 (active)
same,normalized growth,"S. cerevisiae deletion strains, locus YKL068W, active compounds read low",0.354 (active)
same,normalized growth,"S. cerevisiae deletion strains, locus YKL085W, strain MDH1 (second series), active compounds read low",0.192 (active)
same,normalized growth,"S. cerevisiae deletion strains, locus YKL085W, strain MDH1, active compounds read low",0.192 (active)
same,normalized growth,"S. cerevisiae deletion strains, locus YKL160W, strain elf1, active compounds read low",0.87 (active)
same,normalized growth,"S. cerevisiae deletion strains, locus YKL190W, strain CNB1, active compounds read low",0.795 (active)
same,normalized growth,"S. cerevisiae deletion strains, locus YKR001C, strain vps1, active compounds read low",0.691 (active)
same,normalized growth,"S. cerevisiae deletion strains, locus YKR026C, strain gcn3, active compounds read low",0.77 (active)
same,normalized growth,"S. cerevisiae deletion strains, locus YKR091W, strain srl3, active compounds read low",0.808 (active)
same,normalized growth,"S. cerevisiae deletion strains, locus YLL001W, strain dnm1, active compounds read low",0.793 (active)
same,normalized growth,"S. cerevisiae deletion strains, locus YLL026W, active compounds read low",0.816 (active)
same,normalized growth,"S. cerevisiae deletion strains, locus YLL041C, strain sdh2, active compounds read low",0.82 (active)
same,normalized growth,"S. cerevisiae deletion strains, locus YLR027C, strain aat2, active compounds read low",0.819 (active)
same,normalized growth,"S. cerevisiae deletion strains, locus YLR039C, strain RIC1, active compounds read low",0.841
same,normalized growth,"S. cerevisiae deletion strains, locus YLR058C, strain SHM2, active compounds read low",0.802 (active)
same,normalized growth,"S. cerevisiae deletion strains, locus YLR102C, strain apc9, active compounds read low",0.691 (active)
same,normalized growth,"S. cerevisiae deletion strains, locus YLR113W, strain HOG1, active compounds read low",0.214 (active)
same,normalized growth,"S. cerevisiae deletion strains, locus YLR221C, strain rsa3, active compounds read low",0.786 (active)
same,normalized growth,"S. cerevisiae deletion strains, locus YLR258W, strain gsy2, active compounds read low",0.843 (active)
same,normalized growth,"S. cerevisiae deletion strains, locus YLR262C, strain YPT6 (second series), active compounds read low",0.833 (active)
same,normalized growth,"S. cerevisiae deletion strains, locus YLR262C, strain YPT6, active compounds read low",0.932
same,normalized growth,"S. cerevisiae deletion strains, locus YLR268W, strain sec22, active compounds read low",0.736 (active)
same,normalized growth,"S. cerevisiae deletion strains, locus YLR320W, strain mms22, active compounds read low",0.807 (active)
same,normalized growth,"S. cerevisiae deletion strains, locus YLR330W, strain CHS5, active compounds read low",0.733 (active)
same,normalized growth,"S. cerevisiae deletion strains, locus YLR342W, strain FKS1 (second series), active compounds read low",0.851
same,normalized growth,"S. cerevisiae deletion strains, locus YLR342W, strain FKS1, active compounds read low",0.855 (active)
same,normalized growth,"S. cerevisiae deletion strains, locus YLR357W, strain rsc2, active compounds read low",0.855
same,normalized growth,"S. cerevisiae deletion strains, locus YLR370C, strain arc18, active compounds read low",0.814 (active)
same,normalized growth,"S. cerevisiae deletion strains, locus YLR371W, strain rom2, active compounds read low",0.718 (active)
same,normalized growth,"S. cerevisiae deletion strains, locus YLR384C, strain iki3, active compounds read low",0.798 (active)
same,normalized growth,"S. cerevisiae deletion strains, locus YLR418C, strain cdc73, active compounds read low",0.661 (active)
same,normalized growth,"S. cerevisiae deletion strains, locus YML016C, strain PPZ1, active compounds read low",0.79 (active)
same,normalized growth,"S. cerevisiae deletion strains, locus YML032C, strain rad52, active compounds read low",0.697 (active)
same,normalized growth,"S. cerevisiae deletion strains, locus YML120C, strain ndi1, active compounds read low",0.781 (active)
same,normalized growth,"S. cerevisiae deletion strains, locus YML124C, strain tub3, active compounds read low",0.701 (active)
same,normalized growth,"S. cerevisiae deletion strains, locus YMR058W, strain fet3, active compounds read low",0.793 (active)
same,normalized growth,"S. cerevisiae deletion strains, locus YMR078C, strain ctf18, active compounds read low",0.68 (active)
same,normalized growth,"S. cerevisiae deletion strains, locus YMR125W, strain sto1, active compounds read low",0.898
same,normalized growth,"S. cerevisiae deletion strains, locus YMR129W, active compounds read low",0.77 (active)
same,normalized growth,"S. cerevisiae deletion strains, locus YMR205C, strain PFK2, active compounds read low",0.852 (active)
same,normalized growth,"S. cerevisiae deletion strains, locus YMR223W, strain ubp8, active compounds read low",0.776 (active)
same,normalized growth,"S. cerevisiae deletion strains, locus YMR231W, strain pep5, active compounds read low",0.761 (active)
same,normalized growth,"S. cerevisiae deletion strains, locus YMR263W, strain SAP30, active compounds read low",0.783 (active)
same,normalized growth,"S. cerevisiae deletion strains, locus YMR307W, strain GAS1, active compounds read low",0.819
same,normalized growth,"S. cerevisiae deletion strains, locus YNL067W, strain RPL9B, active compounds read low",0.779 (active)
same,normalized growth,"S. cerevisiae deletion strains, locus YNL071W, strain lat1, active compounds read low",0.826 (active)
same,normalized growth,"S. cerevisiae deletion strains, locus YNL128W, strain TEP1, active compounds read low",0.842 (active)
same,normalized growth,"S. cerevisiae deletion strains, locus YNL153C, strain GIM3, active compounds read low",0.786 (active)
same,normalized growth,"S. cerevisiae deletion strains, locus YNL183C, strain NPR1, active compounds read low",0.179 (active)
same,normalized growth,"S. cerevisiae deletion strains, locus YNL209W, strain ssb2, active compounds read low",0.829 (active)
same,normalized growth,"S. cerevisiae deletion strains, locus YNL233W, strain BNI4, active compounds read low",0.75 (active)
same,normalized growth,"S. cerevisiae deletion strains, locus YNL248C, strain rpa49, active compounds read low",0.937
same,normalized growth,"S. cerevisiae deletion strains, locus YNL250W, strain rad50, active compounds read low",0.265 (active)
same,normalized growth,"S. cerevisiae deletion strains, locus YNL271C, strain bni1, active compounds read low",0.31 (active)
same,normalized growth,"S. cerevisiae deletion strains, locus YNL298W, strain CLA4, active compounds read low",0.251 (active)
same,normalized growth,"S. cerevisiae deletion strains, locus YNL307C, strain MCK1, active compounds read low",0.635 (active)
same,normalized growth,"S. cerevisiae deletion strains, locus YNL322C, strain KRE1 (second series), active compounds read low",0.651 (active)
same,normalized growth,"S. cerevisiae deletion strains, locus YNL322C, strain KRE1, active compounds read low",0.798 (active)
same,normalized growth,"S. cerevisiae deletion strains, locus YNR049C, strain mso1, active compounds read low",0.779 (active)
same,normalized growth,"S. cerevisiae deletion strains, locus YNR052C, strain pop2, active compounds read low",0.728 (active)
same,normalized growth,"S. cerevisiae deletion strains, locus YOL006C, strain TOP1, active compounds read low",0.9
same,normalized growth,"S. cerevisiae deletion strains, locus YOL012C, strain htz1",0.683
same,normalized growth,"S. cerevisiae deletion strains, locus YOL147C, strain pex11, active compounds read low",0.693 (active)
same,normalized growth,"S. cerevisiae deletion strains, locus YOR001W, strain rrp6, active compounds read low",0.841 (active)
same,normalized growth,"S. cerevisiae deletion strains, locus YOR061W, strain CKA2, active compounds read low",0.819 (active)
same,normalized growth,"S. cerevisiae deletion strains, locus YOR069W, strain VPS5, active compounds read low",0.759 (active)
same,normalized growth,"S. cerevisiae deletion strains, locus YOR070C, strain gyp1, active compounds read low",0.836 (active)
same,normalized growth,"S. cerevisiae deletion strains, locus YOR080W, strain dia2, active compounds read low",0.812 (active)
same,normalized growth,"S. cerevisiae deletion strains, locus YOR083W, strain WHI5, active compounds read low",0.831 (active)
same,normalized growth,"S. cerevisiae deletion strains, locus YOR106W, strain vam3, active compounds read low",0.87
same,normalized growth,"S. cerevisiae deletion strains, locus YOR136W, strain idh2, active compounds read low",0.845 (active)
same,normalized growth,"S. cerevisiae deletion strains, locus YOR144C, strain elg1, active compounds read low",0.709 (active)
same,normalized growth,"S. cerevisiae deletion strains, locus YOR184W, strain ser1, active compounds read low",0.799 (active)
same,normalized growth,"S. cerevisiae deletion strains, locus YOR231W, strain MKK1, active compounds read low",0.266 (active)
same,normalized growth,"S. cerevisiae deletion strains, locus YOR265W, strain rbl2, active compounds read low",0.832 (active)
same,normalized growth,"S. cerevisiae deletion strains, locus YOR270C, strain vph1, active compounds read low",0.901
same,normalized growth,"S. cerevisiae deletion strains, locus YOR290C, strain snf2, active compounds read low",0.826 (active)
same,normalized growth,"S. cerevisiae deletion strains, locus YOR316C, strain cot1, active compounds read low",0.726 (active)
same,normalized growth,"S. cerevisiae deletion strains, locus YPL051W, strain arl3, active compounds read low",0.843 (active)
same,normalized growth,"S. cerevisiae deletion strains, locus YPL055C, strain LGE1, active compounds read low",0.753 (active)
same,normalized growth,"S. cerevisiae deletion strains, locus YPL078C, strain atp4, active compounds read low",0.737 (active)
same,normalized growth,"S. cerevisiae deletion strains, locus YPL106C, strain sse1, active compounds read low",0.736 (active)
same,normalized growth,"S. cerevisiae deletion strains, locus YPL240C, strain hsp82, active compounds read low",0.813 (active)
same,normalized growth,"S. cerevisiae deletion strains, locus YPL241C, strain CIN2, active compounds read low",0.812 (active)
same,normalized growth,"S. cerevisiae deletion strains, locus YPL256C, strain CLN2, active compounds read low",0.256 (active)
same,normalized growth,"S. cerevisiae deletion strains, locus YPR119W, strain clb2, active compounds read low",0.697 (active)
same,normalized growth,"S. cerevisiae deletion strains, locus YPR141C, strain kar3, active compounds read low",0.309 (active)
same,normalized growth,"S. cerevisiae deletion strains, locus YPR163C, strain tif3, active compounds read low",0.656 (active)
same,normalized growth,"S. cerevisiae deletion strains, locus YPR167C, strain met16, active compounds read low",0.719 (active)
same,normalized growth,"S. cerevisiae deletion strains, strain wtn01, active compounds read low",0.755 (active)
same,normalized growth,"S. cerevisiae strains, strain wild type, active compounds read low",0.799 (active)
